In the supplement of paper PMC7411640:
Counter-ions that a name gives are not always drawn.

system: MDA-MB-468; assay: phospho-S6 immunofluorescence (DAPI-normalised), per-plate z-score; higher = higher phospho-S6 signal (less pathway suppression); conditions: co-treatment: GDC0941 450 nM; 24 h
Description: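 GPCR-targeted compound library (MedChemExpress HY-L006) tested on MDA-MB-468 PTEN-null TNBC cells in 384-well plates at 0.1, 1 or 10 uM, combined with vehicle, GDC0941 450 nM or lapatinib 1 uM, for 24 h. Phospho-S6 (S240/244) immunofluorescence normalised to DAPI and expressed as a per-plate z-score; values are the mean of biological triplicates.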

First: CN1CCC(=C2c3ccccc3CCn3c(C=O)cnc32)CC1 [Alcaftadine] (compound 10 µM)
Second: O=c1ccc2ccc(OCCCCN3CCN(c4cccc5sccc45)CC3)cc2[nH]1 [Brexpiprazole] (compound 10 µM)
The “phospho-S6 immunofluorescence (z-score)” value of the first is higher: -0.88 for the first, -5.22 for the second.

Compared with `C[C@@H](NCCCc1cccc(C(F)(F)F)c1)c1cccc2ccccc12` [Cinacalcet] (compound 10 µM), `CC(C)(Cc1ccc2ccccc2c1)NC[C@@H](O)COc1cccc(Cl)c1C#N` (compound 10 µM) is higher in “phospho-S6 immunofluorescence (z-score)” value: -5.01 for the first, -3.37 for the second.

Compared with `Cc1ccc(F)cc1C(=O)Nc1ccc(C(=O)N2Cc3cccn3Cc3ccccc32)c(Cl)c1` [Lixivaptan] (compound 10 µM), `CN(C)CCOC(C)(c1ccccc1)c1ccc(Cl)cc1` (stereo not drawn) [Chlorphenoxamine] (compound 10 µM) is lower in “phospho-S6 immunofluorescence (z-score)” value: -2.79 for the first, -4.26 for the second.

Going from `CCN(CC)CC#CCOC(=O)C(O)(c1ccccc1)C1CCCCC1` (stereo not drawn) [Oxybutynin (chloride)] (compound 10 µM) to `CCc1cc(/C(C)=N/OCc2ccc(C3CCCCC3)c(C(F)(F)F)c2)ccc1CN1CC(C(=O)O)C1` [Siponimod] (compound 10 µM), the “phospho-S6 immunofluorescence (z-score)” value falls from 1.35 to -0.49.

First: C[N+]1(C)CCC(=C(c2ccccc2)c2ccccc2)CC1 [Diphenmanil (methylsulfate)] (compound 10 µM)
Second: CCC(N)(C(=O)O)c1ccc(C(=O)O)cc1 (stereo not drawn) (compound 10 µM)
The “phospho-S6 immunofluorescence (z-score)” value of the first is lower: 0.46 for the first, 0.66 for the second.

Compared with `Nc1ncnc2c1ncn2C1CCCO1` (stereo not drawn) (compound 10 µM), `COc1cc2nc(N3CCN(C(=O)c4ccco4)CC3)nc(N)c2cc1OC` [Prazosin (hydrochloride)] (compound 10 µM) is higher in “phospho-S6 immunofluorescence (z-score)” value: 0.45 for the first, 2.1 for the second.

Compared with `CCC(=O)NC[C@@H]1C[C@H]1c1cccc2c1CCO2` [Tasimelteon] (compound 10 µM), `COc1cc2c(cc1OC)-c1cc3ccc4c(c3c[n+]1CC2)OCO4` [Epiberberine (chloride)] (compound 10 µM) is higher in “phospho-S6 immunofluorescence (z-score)” value: -1.06 for the first, -0.39 for the second.

same assay, conditions: co-treatment: lapatinib 1 uM; 24 h

Compared with `CCOCCn1c(C2CCN(CCc3ccc(C(C)(C)C(=O)O)cc3)CC2)nc2ccccc21` [Bilastine] (compound 10 µM), `O=C(COc1ccc(C(=O)c2ccccc2)cc1)NC1CCN(Cc2ccccc2)CC1` [AdipoRon] (compound 10 µM) is lower in “phospho-S6 immunofluorescence (z-score)” value: 0.94 for the first, -4.87 for the second.

Compared with `COc1ccccc1Oc1c(NS(=O)(=O)c2ccc(C(C)(C)C)cc2)nc(-c2ncccn2)nc1OCCO` [Bosentan] (compound 10 µM), `Cc1cc(C)nc(NS(=O)(=O)c2ccc(NC(=S)NC(=O)COc3ccc(Br)cc3Cl)cc2)n1` (compound 10 µM) is lower in “phospho-S6 immunofluorescence (z-score)” value: 0.78 for the first, -0.41 for the second.

First: CC(C)C(=O)OCC(=O)[C@@]12O[C@H](C3CCCCC3)O[C@@H]1C[C@H]1[C@@H]3CCC4=CC(=O)C=C[C@]4(C)[C@H]3[C@@H](O)C[C@@]12C [Ciclesonide] (compound 10 µM)
Second: C[C@H](CCC(=O)O)[C@H]1CC[C@H]2[C@@H]3CC[C@@H]4C[C@H](O)CC[C@]4(C)[C@H]3C[C@H](O)[C@]12C [Deoxycholic acid] (compound 10 µM)
The “phospho-S6 immunofluorescence (z-score)” value of the first is lower: 0 for the first, 0.6 for the second.

First: CN1CCN(C2=Nc3ccccc3Oc3ccc(Cl)cc32)CC1 [Loxapine (succinate)] (compound 10 µM)
Second: c1ccc2c(c1)N=C(N1CCNCC1)c1ccccc1N2 [DREADD agonist 21] (compound 10 µM)
The “phospho-S6 immunofluorescence (z-score)” value of the first is higher: 1.22 for the first, -1.74 for the second.

Compared with `Cc1noc(-c2ccc(-c3ccc(CC(=O)O)cc3)cc2)c1NC(=O)O[C@H](C)c1ccccc1` [AM095 (free acid)] (compound 10 µM), `Cc1ccc(F)cc1C(=O)Nc1ccc(C(=O)N2Cc3cccn3Cc3ccccc32)c(Cl)c1` [Lixivaptan] (compound 10 µM) is lower in “phospho-S6 immunofluorescence (z-score)” value: 0.37 for the first, -0.79 for the second.

First: CCc1nc2c(C)nc(C)cc2n1-c1ccc(CCNC(=O)NS(=O)(=O)c2ccc(C)cc2)cc1 [Grapiprant] (compound 10 µM)
Second: Cc1c(Cc2ccc3ccccc3n2)c2cc(F)ccc2n1CC(=O)O (compound 10 µM)
The “phospho-S6 immunofluorescence (z-score)” value of the first is lower: -0.15 for the first, 0.39 for the second.

Going from `CCOC(=O)N1CCC(=C2c3ccc(Cl)cc3CCc3cccnc32)CC1` [Loratadine] (compound 10 µM) to `CN1CCC(=C2c3ccccc3CCn3c(C=O)cnc32)CC1` [Alcaftadine] (compound 10 µM), the “phospho-S6 immunofluorescence (z-score)” value rises from -0.82 to 1.09.

First: COc1cc2nc(N3CCN(C(=O)C4CCCO4)CC3)nc(N)c2cc1OC (stereo not drawn) [Terazosin (hydrochloride dihydrate)] (compound 10 µM)
Second: COc1cc2nc(N3CCN(C(=O)c4ccco4)CC3)nc(N)c2cc1OC [Prazosin (hydrochloride)] (compound 10 µM)
The “phospho-S6 immunofluorescence (z-score)” value of the first is higher: 0.9 for the first, 0.54 for the second.

First: CC[C@H](C)[C@@H]1NC(=O)[C@H](Cc2ccc(O)cc2)NC(=O)[C@@H](N)CSSC[C@@H](C(=O)N2CCC[C@H]2C(=O)N[C@@H](CC(C)C)C(=O)NCC(N)=O)NC(=O)[C@H](CC(N)=O)NC(=O)[C@H](CCC(N)=O)NC1=O [Oxytocin (acetate)] (compound 10 µM)
Second: N=C(N)NCCC[C@@H](NC(=O)[C@@H]1CCCN1C(=O)[C@@H]1CSSCCC(=O)N[C@@H](Cc2ccc(O)cc2)C(=O)N[C@@H](Cc2ccccc2)C(=O)N[C@@H](CCC(N)=O)C(=O)N[C@@H](CC(N)=O)C(=O)N1)C(=O)NCC(N)=O [Desmopressin (Acetate)] (compound 10 µM)
The “phospho-S6 immunofluorescence (z-score)” value of the first is higher: -0.07 for the first, -0.21 for the second.

Compared with `O=C(O)Cn1c2c(c3cc(F)ccc31)CN(C(=O)c1cccc3ccccc13)CC2` [Setipiprant] (compound 10 µM), `C[C@@H](NCCCc1cccc(C(F)(F)F)c1)c1cccc2ccccc12` [Cinacalcet] (compound 10 µM) is lower in “phospho-S6 immunofluorescence (z-score)” value: 0.74 for the first, -7.68 for the second.

First: OC[C@H]1O[C@@H](n2cnc3c(N[C@@H]4CCc5ccccc54)ncnc32)[C@H](O)[C@@H]1O (compound 10 µM)
Second: Nc1ncnc2c1ncn2C1CCCO1 (stereo not drawn) (compound 10 µM)
The “phospho-S6 immunofluorescence (z-score)” value of the first is higher: 0.89 for the first, -0.67 for the second.

Going from `CN1[C@@H]2CC[C@H]1C[C@@H](OC(=O)c1c[nH]c3ccccc13)C2` [Tropisetron (Hydrochloride)] (compound 10 µM) to `CCN(CC)CC#CCOC(=O)C(O)(c1ccccc1)C1CCCCC1` (stereo not drawn) [Oxybutynin (chloride)] (compound 10 µM), the “phospho-S6 immunofluorescence (z-score)” value rises from -0.2 to 0.51.

First: Cc1cc2c(cc1CC(=O)c1sccc1S(=O)(=O)Nc1onc(C)c1Cl)OCO2 [Sitaxsentan (sodium)] (compound 10 µM)
Second: COc1cc2c(cc1OC)-c1cc3ccc4c(c3c[n+]1CC2)OCO4 [Epiberberine (chloride)] (compound 10 µM)
The “phospho-S6 immunofluorescence (z-score)” value of the first is higher: 0.35 for the first, 0.22 for the second.

Compared with `CCCN(CCN1CCN(c2ccccc2OC)CC1)C1CCc2ncsc2C1` (stereo not drawn) [ST-836 (hydrochloride)] (compound 10 µM), `O=c1ccc2ccc(OCCCCN3CCN(c4cccc5sccc45)CC3)cc2[nH]1` [Brexpiprazole] (compound 10 µM) is lower in “phospho-S6 immunofluorescence (z-score)” value: -0.62 for the first, -6.92 for the second.

Compared with `N[C@@H](Cc1ccc(O)c(O)c1)C(=O)O` (compound 10 µM), `CCC(N)(C(=O)O)c1ccc(C(=O)O)cc1` (stereo not drawn) (compound 10 µM) is higher in “phospho-S6 immunofluorescence (z-score)” value: -0.12 for the first, 0.12 for the second.

Going from `COc1ccc2ccc(=O)oc2c1CC=C(C)C` [Osthole] (compound 10 µM) to `CN(C)CCOC(C)(c1ccccc1)c1ccc(Cl)cc1` (stereo not drawn) [Chlorphenoxamine] (compound 10 µM), the “phospho-S6 immunofluorescence (z-score)” value falls from 0.19 to -7.36.

Going from `CC(C)c1cc(-c2ccc(F)c3ccccc23)nc(N)n1` (compound 10 µM) to `CC(C)(Cc1ccc2ccccc2c1)NC[C@@H](O)COc1cccc(Cl)c1C#N` [NPS-2143 (hydrochloride)] (compound 10 µM), the “phospho-S6 immunofluorescence (z-score)” value falls from 1.27 to -12.2.

Compared with `COc1cc(N)c(Cl)cc1C(=O)NC1CCN(CCCOc2ccc(F)cc2)CC1OC` (stereo not drawn) [Cisapride] (compound 10 µM), `CCc1cc(/C(C)=N/OCc2ccc(C3CCCCC3)c(C(F)(F)F)c2)ccc1CN1CC(C(=O)O)C1` [Siponimod] (compound 10 µM) is higher in “phospho-S6 immunofluorescence (z-score)” value: -1.88 for the first, 0.38 for the second.

Going from `C[N+]1(C)CCC(=C(c2ccccc2)c2ccccc2)CC1` [Diphenmanil (methylsulfate)] (compound 10 µM) to `CC(C)(Cc1ccc2ccccc2c1)NC[C@@H](O)COc1cccc(Cl)c1C#N` (compound 10 µM), the “phospho-S6 immunofluorescence (z-score)” value falls from 0.06 to -8.76.

With `CCC(=O)NC[C@@H]1C[C@H]1c1cccc2c1CCO2` [Tasimelteon] (compound 10 µM) the “phospho-S6 immunofluorescence (z-score)” value was -0.25.
